Bioassay records as filed in PubChem.
Compounds with a hit are over-represented: about 3.5% of the library has one in this group of screens.
MITF primary = MITF inhibitors, primary screen, biochemical, AlphaScreen, human; inhibition, % at 2.6 µM; Microphthalmia-associated transcription factor (Homo sapiens), O75030; hit rate 0.91% among 650,000; AlphaScreen MITF homodimerization, bead proximity signal; AID 1259374, 2018; in the data active means inhibition above about 50%;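 further: 0% = vehicle wells with protein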
FBW7 activator = FBW7 E3 ligase activators, primary screen, biochemical, AlphaScreen, human | hit rate 0.13% among 650,000 | F-box/WD repeat-containing protein 7 (Homo sapiens), Q969H0 | normalized activity (activation), % at 26.1 µM | AlphaScreen FBW7–phospho-cyclin E peptide binding, activator screen | AID 1259310, 2017; in the data active means normalized activity above about 1.9%;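 further: purified mutant Fbw7 with reduced substrate affinity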
Target sequence (Q969H0 whole entry, looked up): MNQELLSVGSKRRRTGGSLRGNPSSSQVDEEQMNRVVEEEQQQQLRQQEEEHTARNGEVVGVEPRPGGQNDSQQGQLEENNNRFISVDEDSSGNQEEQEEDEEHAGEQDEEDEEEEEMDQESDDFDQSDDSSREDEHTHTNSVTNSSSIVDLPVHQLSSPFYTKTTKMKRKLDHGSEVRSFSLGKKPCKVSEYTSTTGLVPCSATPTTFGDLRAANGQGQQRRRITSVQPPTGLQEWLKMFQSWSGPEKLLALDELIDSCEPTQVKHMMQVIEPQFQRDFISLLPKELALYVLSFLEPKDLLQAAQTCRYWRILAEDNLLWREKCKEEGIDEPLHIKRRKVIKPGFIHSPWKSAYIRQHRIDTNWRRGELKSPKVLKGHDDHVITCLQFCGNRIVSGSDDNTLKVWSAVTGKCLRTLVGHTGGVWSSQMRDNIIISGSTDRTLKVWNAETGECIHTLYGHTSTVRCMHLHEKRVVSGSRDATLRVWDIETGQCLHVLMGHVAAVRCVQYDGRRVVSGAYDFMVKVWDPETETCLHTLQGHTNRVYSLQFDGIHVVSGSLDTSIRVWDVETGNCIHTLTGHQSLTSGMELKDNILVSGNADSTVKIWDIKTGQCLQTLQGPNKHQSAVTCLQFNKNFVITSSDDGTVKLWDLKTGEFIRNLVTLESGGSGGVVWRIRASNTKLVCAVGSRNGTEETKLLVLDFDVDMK
GPR151 ag = activators of human GPR151, primary screen, cell-based, PathHunter beta-arrestin, luminescence; G-protein coupled receptor 151 (Homo sapiens), Q8TDV0; PathHunter beta-arrestin GPR151 cells; activation, % at 11.2 µM; hit rate 1% among 650,000; AID 1508602, 2020; in the data active means activation above about 4.9%;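 further: 0% = median of compound wells and 100% = cells with positive control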
TEAD-YAP block = TEAD-YAP interaction inhibition, primary screen, TEAD-YAP interaction inhibitor project, luminescence, HEK-TIYL cells; TEAD-Gal4/YAP UAS-luciferase luminescence; inhibition, % at 9.12 µM; hit rate 1.4% among 640,000; AID 1259422, 2018; in the data active means inhibition above about 32%;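 further: 0% = median of test compound wells and 100% = reference inhibitor wells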
Starred values were filed as active, the others as inactive.

SMILES	MITF primary	FBW7 activator	GPR151 ag	TEAD-YAP block
O=C1CCCN1CCCNc1nc(Nc2ccc(-n3ccnc3)cc2)nc2c1ncn2-c1ccccc1	12	0	0	52*
COc1cccc(C(=O)N/N=C/c2cc(C)n(-c3cccc([N+](=O)[O-])c3)c2C)c1	13	0	0	-30
Cc1cccc(NC(=O)c2cc(S(=O)(=O)N3CCCC3)c(C)o2)c1	1	0	0	-1
O=C1c2cccc3cccc(c23)C(=O)N1Cc1ccco1	16	0	-2	-4
Cc1nn(CC(=O)Nc2ccc(Oc3ccc(Cl)cc3)cc2)c(C)c1[N+](=O)[O-]	-13	0	-1	-3
Cc1ccc(C)c(NC(=O)C2(C)CC3c4ccccc4C2c2ccccc23)c1 (stereo not given)	11	0	1	4
Cc1nc2cc(-c3ccc(Cl)cc3)nn2c(C)c1CCC(=O)O	13	0	1	44*
CCCCCOc1ccc(CSCCN)cc1	-7	0	0	65*
NC(=O)CSc1nc2ccccc2c(=O)n1-c1ccc(Cl)cc1	11	0	0	12
N#CC1=C(SCC(=O)Nc2ccccc2)NC(=O)CC1c1ccc(O)cc1 (stereo not given)	19	1	1	31
Cc1cccc(-c2nnc(SCC(=O)Nc3ccccc3F)o2)c1	-1	0	0	64*
COc1ccc(C=O)cc1COc1ccccc1F	-4	2.1*	0	0
C(=N\Nc1cccc2cccnc12)/c1ccccn1	38	0	-3	24
c1cnc(Nc2nc(Nc3ccc4c(c3)OCO4)c3[nH]cnc3n2)cn1	15	20*	-1	31
CN(C)c1ccc(-c2nc3ccc(N)cc3[nH]2)cc1	21	0	-9	78*
CCC(=O)NC(c1ccc(OC)cc1)c1c(O)ccc2ccccc12 (stereo not given)	-12	0	0	52*
Cc1ccc(-c2cn(-c3ccccc3)c(SCC(=O)Nc3ccc(F)cc3)n2)cc1	-10	0	-1	18
CCn1c2ccccc2n2cc(-c3ccc(Br)cc3)nc12	-11	2.3*	3	-12
Oc1cc(O)c2c(c1)O[C@H](c1cc(O)c(O)c(O)c1)[C@H](O)C2	87*	0	0	-6
CCC1CN(CCNC(=O)c2cc(C(C)C)on2)Cc2cc(OC)ccc2O1 (stereo not given)	-6	0	0	-4
S=C(NCCc1ccccc1)N/N=C/c1ccccn1	38	0	-2	80*
COC(=O)Cc1nc(NCc2ccccc2OC)c2c(C)c(C)sc2n1	20	1	1	4
Oc1ccc(Br)cc1C1CC(c2cccc(Br)c2)=NC(c2ccc(F)c(Br)c2)N1 (stereo not given)	1	0	2	32*
Nn1cnnc1SC(CNS(=O)(=O)c1ccc(Cl)cc1)c1ccccc1 (stereo not given)	-4	0	-2	-17
O=C(Nc1ccccc1-c1nc2ccccc2[nH]1)c1cccc(N2C(=O)CCC2=O)c1	15	0	-1	11
SMILES	MITF primary	FBW7 activator	GPR151 ag	TEAD-YAP block
CC(C)CC(=O)N1CCC2(CCC(CNC(=O)c3ccc(CC(C)C)cc3)O2)CC1 (stereo not given)	3	0	1	14
CCC(CO)Nc1ccc2ncc(-c3cccc(CO)c3)n2n1 (stereo not given)	-14	0	0	48*
COc1ccc(/C=C2\C=C(c3ccccc3)N(c3ccc(O)cc3)C2=O)cc1	11	0	2	49*
OCCC1CCCCN1c1ccnc2c(-c3cc4ccccc4o3)cnn12 (stereo not given)	-11	0	0	67*
Cc1ccc(S(=O)(=O)Nc2cc3c4c(oc3cc2C)CCCC4=O)cc1	8	0	1	10
COc1cc(SC)ccc1C(=O)N1CCN(Cc2ccc3c(c2)OCO3)CC1	7	0	1	32*
COc1ccc(-c2noc(CN(Cc3ccccn3)CC3CCCO3)n2)c(OC)c1OC (stereo not given)	-4	0	1	39*
O=C(Cn1cnc2ccccc21)N1CCN(Cc2csc(-c3ccccc3)n2)CC1	21	0	1	46*
O=C1c2ccccc2C(=O)c2c(O)c(O)cc(O)c21	30	0	0	-1
CN(C)/C=C1/C(=O)N(c2ccccc2F)C(=O)c2ccccc21	3	0	1	-3
COc1ccc(CCNc2nc(Nc3ccc(N4CCOCC4)cc3)nc3nc[nH]c23)cc1	15	0	3	49*
O=C(Nc1ccc2c(c1)CN(C1CCSCC1)CC2)C1(c2ccccc2)CC1	-18	0	0	1
CCOc1ccc(NC(=O)c2ccc(F)c(S(=O)(=O)N3CCN(c4ccccc4)CC3)c2)cc1	0	0	1	37*
Cc1ccc(NC(=O)c2cnn(-c3ccccc3)c2C2CCNCC2)cc1	-10	0	0	-12
CCOC(=O)c1ccc(S(=O)(=O)Nc2c(C(=O)OCC)oc3ccccc23)cc1	10	0	-2	4
CCOc1ccccc1C1CC(=O)NC2=C1C(=O)CCC2 (stereo not given)	21	0	0	40*
Cc1ccc([N+](=O)[O-])cc1S(=O)(=O)Nc1cc(SCC(=O)O)c(O)c2ccccc12	65*	-1	0	-3
Cc1c(C(=O)OCC(C)C)[nH]c2c1C(=O)CCC2	2	0	0	-35
CCn1c(C(=O)O)c(CNCc2ccc(C)o2)c2ccc(OC)cc21	-3	0	-1	3
CCOC(=O)CNc1ncnc2scc(-c3ccccc3)c12	2	0	0	35*
Cc1[nH]n(-c2ccc([N+](=O)[O-])cc2)c(=O)c1/C=N/N1CCN(C)CC1	6	0	-8	2
COCCNc1ccnc2c(-c3ccc(F)c(Cl)c3)cnn12	2	1.9*	0	-1
CCN(CC)CCCNCC(=O)Nc1cc(C)on1	1	1	-2	8
CCN(CC)C(=O)c1ccc2nc(NC(=O)c3ccc([N+](=O)[O-])cc3)sc2c1	12	0	0	84*
COc1cc(-c2c(C#N)c(N)n3c(nc4ccccc43)c2C#N)ccc1OC(=O)N(C)C	-7	0	1	-8
SMILES	MITF primary	FBW7 activator	GPR151 ag	TEAD-YAP block
c1ccc(-n2cnc3c(NC4CC4)nc(-c4ccc(N5CCOCC5)nc4)nc32)cc1	11	1	-1	45*
O=C(Nc1ccc(Oc2cccnc2)cc1)C1CCN(Cc2ccc(F)cc2)CC1	-5	0	0	6
OCC1CCCCN1c1nc(-c2cccs2)nc2ccccc12 (stereo not given)	0	0	1	74*
Cn1cccc1/C=C1\Cc2ccccc2C1=O	2	0	-4	-28
O=c1[nH]c(CN2CCOCC2)nc2scc(-c3cccs3)c12	-12	0	0	-4
COc1ccc(NC(=O)CSc2nc3ccccc3o2)cc1OC	1	0	-2	33*
Cc1nnc(SCC(=O)N(C)c2ccccc2)s1	6	0	3	0
